The text below walks through data of ChEMBL document CHEMBL1961873, “Compounds: GSK PKIS; Assays: Nanosyn kinase panel” (2012).

The target in assay [1] is Glycogen synthase kinase-3 beta (Homo sapiens) (UniProt P49841). Conditions: at 1 µM.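 Also: reported values are mean percent inhibition of GSK3B.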
Assay [2] deals with Homeodomain-interacting protein kinase 1 (Homo sapiens) (UniProt Q86Z02). To be noted: at 0.1 µM.
For assay [3] the target is unchanged. To be noted: at 1 µM.
Assay [4] concerns the target T1, Homeodomain-interacting protein kinase 4 (Homo sapiens) (UniProt Q8NE63).
T1 sequence (whole entry): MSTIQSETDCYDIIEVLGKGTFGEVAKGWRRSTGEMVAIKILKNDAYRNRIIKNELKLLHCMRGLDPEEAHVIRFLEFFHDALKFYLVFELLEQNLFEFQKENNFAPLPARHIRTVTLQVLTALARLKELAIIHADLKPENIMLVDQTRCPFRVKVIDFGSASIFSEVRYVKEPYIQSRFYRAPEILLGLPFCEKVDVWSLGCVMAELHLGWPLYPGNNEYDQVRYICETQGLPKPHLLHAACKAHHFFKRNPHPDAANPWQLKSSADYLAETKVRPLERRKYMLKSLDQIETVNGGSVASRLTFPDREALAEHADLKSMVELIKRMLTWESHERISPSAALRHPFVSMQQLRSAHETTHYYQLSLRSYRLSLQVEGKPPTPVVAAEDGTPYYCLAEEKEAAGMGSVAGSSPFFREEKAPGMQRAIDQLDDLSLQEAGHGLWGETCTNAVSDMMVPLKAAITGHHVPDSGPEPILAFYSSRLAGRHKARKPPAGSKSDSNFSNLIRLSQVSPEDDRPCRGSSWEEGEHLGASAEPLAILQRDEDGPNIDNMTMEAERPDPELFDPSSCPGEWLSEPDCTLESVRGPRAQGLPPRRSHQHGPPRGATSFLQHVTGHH
Conditions: at 0.1 µM.

In assay [5] the target is T1, Homeodomain-interacting protein kinase 4 (Homo sapiens). To be noted: at 1 µM.
Assay [6] addresses Mitogen-activated protein kinase 9 (Homo sapiens) (UniProt P45984). Conditions: at 0.1 µM.
For assay [7] the target is unchanged. To be noted: at 1 µM.
For assay [8], the target named is Mitogen-activated protein kinase 1 (Homo sapiens) (UniProt P28482). To be noted: at 0.1 µM.
Mitogen-activated protein kinase 1 (Homo sapiens), sequence (P28482 whole entry): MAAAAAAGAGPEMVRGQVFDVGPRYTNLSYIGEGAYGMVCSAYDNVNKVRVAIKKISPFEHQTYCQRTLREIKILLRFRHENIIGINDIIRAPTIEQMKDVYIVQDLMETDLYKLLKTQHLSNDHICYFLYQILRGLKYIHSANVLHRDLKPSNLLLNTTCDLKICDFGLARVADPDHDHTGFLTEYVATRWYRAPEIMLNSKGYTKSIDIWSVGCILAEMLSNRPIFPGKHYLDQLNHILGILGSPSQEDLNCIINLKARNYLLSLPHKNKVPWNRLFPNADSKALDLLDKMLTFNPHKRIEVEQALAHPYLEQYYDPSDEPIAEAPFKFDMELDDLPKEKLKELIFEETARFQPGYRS
Assay [9] has the same target. To be noted: at 1 µM.
The target of assay [10] is Mitogen-activated protein kinase 3 (Homo sapiens) (UniProt P27361). Conditions: at 0.1 µM.
Mitogen-activated protein kinase 3 (Homo sapiens), sequence (P27361 whole entry): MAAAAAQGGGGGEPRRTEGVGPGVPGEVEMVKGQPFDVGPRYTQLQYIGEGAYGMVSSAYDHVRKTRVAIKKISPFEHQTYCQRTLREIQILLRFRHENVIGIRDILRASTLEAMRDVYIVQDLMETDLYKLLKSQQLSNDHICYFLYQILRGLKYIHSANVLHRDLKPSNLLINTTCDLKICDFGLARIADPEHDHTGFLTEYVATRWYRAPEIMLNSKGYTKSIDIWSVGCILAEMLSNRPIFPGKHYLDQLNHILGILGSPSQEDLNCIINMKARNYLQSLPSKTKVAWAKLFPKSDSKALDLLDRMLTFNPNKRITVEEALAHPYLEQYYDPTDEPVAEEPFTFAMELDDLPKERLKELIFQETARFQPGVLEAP
Assay [11] shares this target. To be noted: at 1 µM.
The target in assay [12] is SRSF protein kinase 3 (Homo sapiens) (UniProt Q9UPE1). To be noted: at 0.1 µM.
SRSF protein kinase 3 (Homo sapiens), sequence (Q9UPE1 whole entry): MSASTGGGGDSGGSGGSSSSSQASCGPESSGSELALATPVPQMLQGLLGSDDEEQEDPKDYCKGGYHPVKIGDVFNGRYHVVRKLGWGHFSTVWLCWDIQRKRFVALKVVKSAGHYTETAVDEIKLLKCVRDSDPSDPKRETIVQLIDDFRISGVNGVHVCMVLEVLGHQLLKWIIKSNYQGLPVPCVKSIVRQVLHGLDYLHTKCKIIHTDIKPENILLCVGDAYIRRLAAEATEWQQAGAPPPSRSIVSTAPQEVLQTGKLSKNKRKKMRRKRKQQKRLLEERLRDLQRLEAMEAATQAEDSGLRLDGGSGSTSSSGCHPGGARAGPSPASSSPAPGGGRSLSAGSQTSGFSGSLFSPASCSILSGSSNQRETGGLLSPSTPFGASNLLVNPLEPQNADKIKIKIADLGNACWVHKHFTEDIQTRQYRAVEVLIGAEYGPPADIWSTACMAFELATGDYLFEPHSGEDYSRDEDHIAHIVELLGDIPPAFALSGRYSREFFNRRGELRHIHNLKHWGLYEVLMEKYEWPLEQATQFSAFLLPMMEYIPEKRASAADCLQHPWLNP
Assay [13] has the same target. Conditions: at 1 µM.
The target in assay [14] is Mitogen-activated protein kinase 14 (Homo sapiens) (UniProt Q16539). Conditions: at 0.1 µM.
Mitogen-activated protein kinase 14 (Homo sapiens), sequence (Q16539 whole entry): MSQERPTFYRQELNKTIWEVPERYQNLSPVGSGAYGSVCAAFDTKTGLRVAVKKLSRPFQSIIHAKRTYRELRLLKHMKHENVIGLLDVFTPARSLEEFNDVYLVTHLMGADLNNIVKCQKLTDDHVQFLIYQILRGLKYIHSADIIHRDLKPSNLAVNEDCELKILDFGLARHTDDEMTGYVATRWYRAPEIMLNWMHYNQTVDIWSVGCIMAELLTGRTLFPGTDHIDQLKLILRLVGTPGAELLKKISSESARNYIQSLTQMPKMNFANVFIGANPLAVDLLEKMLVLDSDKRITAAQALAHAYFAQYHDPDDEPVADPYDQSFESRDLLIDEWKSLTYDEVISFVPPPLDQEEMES
Assay [15] has the same target. To be noted: at 1 µM.
The target of assay [16] is Mitogen-activated protein kinase 11 (Homo sapiens) (UniProt Q15759). Conditions: at 0.1 µM.
Mitogen-activated protein kinase 11 (Homo sapiens), sequence (Q15759 whole entry): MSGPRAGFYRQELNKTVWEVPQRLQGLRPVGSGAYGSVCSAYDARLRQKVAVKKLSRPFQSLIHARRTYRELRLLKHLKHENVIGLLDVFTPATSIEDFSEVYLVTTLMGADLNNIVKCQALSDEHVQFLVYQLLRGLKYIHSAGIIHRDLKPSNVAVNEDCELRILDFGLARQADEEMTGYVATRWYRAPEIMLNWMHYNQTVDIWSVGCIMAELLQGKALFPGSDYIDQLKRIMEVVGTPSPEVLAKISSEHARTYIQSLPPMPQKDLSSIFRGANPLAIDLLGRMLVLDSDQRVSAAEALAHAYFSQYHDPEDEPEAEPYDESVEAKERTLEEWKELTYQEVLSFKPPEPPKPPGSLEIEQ
Assay [17] shares this target. To be noted: at 1 µM.
Assay [18] addresses T2, Mitogen-activated protein kinase 13 (Homo sapiens) (UniProt O15264).
T2 sequence (whole entry): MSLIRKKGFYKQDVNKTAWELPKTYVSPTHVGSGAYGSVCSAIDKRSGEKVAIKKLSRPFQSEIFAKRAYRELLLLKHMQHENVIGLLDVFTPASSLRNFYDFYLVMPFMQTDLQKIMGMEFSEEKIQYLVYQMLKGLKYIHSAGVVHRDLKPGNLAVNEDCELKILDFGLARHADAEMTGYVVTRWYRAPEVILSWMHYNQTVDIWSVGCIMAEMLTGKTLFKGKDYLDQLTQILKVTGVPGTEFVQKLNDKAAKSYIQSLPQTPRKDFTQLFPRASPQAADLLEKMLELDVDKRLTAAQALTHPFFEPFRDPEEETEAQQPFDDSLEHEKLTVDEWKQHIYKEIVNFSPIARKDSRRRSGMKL
To be noted: at 0.1 µM.

Assay [19] has as its target T2, Mitogen-activated protein kinase 13 (Homo sapiens). To be noted: at 1 µM.
The target of assay [20] is T3, Mitogen-activated protein kinase 12 (Homo sapiens) (UniProt P53778).
T3 sequence (whole entry): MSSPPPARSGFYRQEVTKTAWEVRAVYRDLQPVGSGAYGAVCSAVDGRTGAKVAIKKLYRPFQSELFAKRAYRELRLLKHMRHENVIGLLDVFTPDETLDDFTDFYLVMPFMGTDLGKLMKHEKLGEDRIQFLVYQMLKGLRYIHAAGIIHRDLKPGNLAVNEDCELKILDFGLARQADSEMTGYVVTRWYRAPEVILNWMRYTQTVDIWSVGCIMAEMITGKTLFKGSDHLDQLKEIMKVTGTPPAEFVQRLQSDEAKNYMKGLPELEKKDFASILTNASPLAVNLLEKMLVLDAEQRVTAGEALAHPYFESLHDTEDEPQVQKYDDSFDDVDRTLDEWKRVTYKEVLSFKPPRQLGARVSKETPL
Conditions: at 0.1 µM.

Structures are written as SMILES.

Mitogen-activated protein kinase 9 (Homo sapiens), sequence (P45984 whole entry, looked up): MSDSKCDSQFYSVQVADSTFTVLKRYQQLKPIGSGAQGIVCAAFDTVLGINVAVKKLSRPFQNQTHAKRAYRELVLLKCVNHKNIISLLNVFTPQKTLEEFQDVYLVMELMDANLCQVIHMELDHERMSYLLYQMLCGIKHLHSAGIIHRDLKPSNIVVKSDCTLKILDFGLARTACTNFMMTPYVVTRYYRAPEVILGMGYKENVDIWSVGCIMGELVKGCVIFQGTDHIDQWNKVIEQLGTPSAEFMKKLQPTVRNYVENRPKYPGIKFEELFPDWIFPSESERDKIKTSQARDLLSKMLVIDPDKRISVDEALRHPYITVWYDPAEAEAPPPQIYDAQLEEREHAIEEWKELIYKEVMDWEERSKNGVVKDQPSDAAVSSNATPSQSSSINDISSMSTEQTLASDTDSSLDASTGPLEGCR
Homeodomain-interacting protein kinase 1 (Homo sapiens), sequence (Q86Z02 whole entry, looked up): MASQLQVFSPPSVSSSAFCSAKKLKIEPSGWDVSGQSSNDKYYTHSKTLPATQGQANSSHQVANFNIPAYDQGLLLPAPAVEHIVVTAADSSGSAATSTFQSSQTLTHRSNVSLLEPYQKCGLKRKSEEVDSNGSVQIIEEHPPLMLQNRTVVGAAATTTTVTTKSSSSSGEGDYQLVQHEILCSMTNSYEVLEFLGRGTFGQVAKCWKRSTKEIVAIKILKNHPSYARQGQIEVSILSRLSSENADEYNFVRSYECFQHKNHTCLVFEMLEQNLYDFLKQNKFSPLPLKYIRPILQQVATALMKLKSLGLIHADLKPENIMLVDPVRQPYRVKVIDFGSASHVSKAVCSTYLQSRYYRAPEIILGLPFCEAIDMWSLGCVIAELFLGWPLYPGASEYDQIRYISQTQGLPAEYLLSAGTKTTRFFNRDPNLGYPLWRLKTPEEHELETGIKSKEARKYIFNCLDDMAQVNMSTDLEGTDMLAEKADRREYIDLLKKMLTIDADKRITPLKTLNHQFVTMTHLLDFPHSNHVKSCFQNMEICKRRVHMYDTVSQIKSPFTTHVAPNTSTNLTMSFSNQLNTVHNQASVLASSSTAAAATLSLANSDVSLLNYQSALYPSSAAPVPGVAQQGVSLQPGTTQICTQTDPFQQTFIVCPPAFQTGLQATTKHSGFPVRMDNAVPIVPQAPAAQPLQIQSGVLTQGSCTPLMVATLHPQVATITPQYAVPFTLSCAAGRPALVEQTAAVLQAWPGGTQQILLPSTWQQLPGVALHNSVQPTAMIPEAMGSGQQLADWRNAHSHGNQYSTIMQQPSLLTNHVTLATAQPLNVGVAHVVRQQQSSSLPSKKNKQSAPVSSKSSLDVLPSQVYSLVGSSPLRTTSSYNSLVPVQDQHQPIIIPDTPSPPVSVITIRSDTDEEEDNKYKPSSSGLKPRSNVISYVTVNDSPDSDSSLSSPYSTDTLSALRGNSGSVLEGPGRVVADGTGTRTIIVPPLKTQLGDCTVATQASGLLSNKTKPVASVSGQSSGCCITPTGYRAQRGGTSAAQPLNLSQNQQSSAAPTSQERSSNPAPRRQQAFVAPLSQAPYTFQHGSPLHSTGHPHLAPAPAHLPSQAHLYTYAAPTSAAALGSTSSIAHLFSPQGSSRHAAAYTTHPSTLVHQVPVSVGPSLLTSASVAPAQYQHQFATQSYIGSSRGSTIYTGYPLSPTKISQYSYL
Glycogen synthase kinase-3 beta (Homo sapiens), sequence (P49841 whole entry, looked up): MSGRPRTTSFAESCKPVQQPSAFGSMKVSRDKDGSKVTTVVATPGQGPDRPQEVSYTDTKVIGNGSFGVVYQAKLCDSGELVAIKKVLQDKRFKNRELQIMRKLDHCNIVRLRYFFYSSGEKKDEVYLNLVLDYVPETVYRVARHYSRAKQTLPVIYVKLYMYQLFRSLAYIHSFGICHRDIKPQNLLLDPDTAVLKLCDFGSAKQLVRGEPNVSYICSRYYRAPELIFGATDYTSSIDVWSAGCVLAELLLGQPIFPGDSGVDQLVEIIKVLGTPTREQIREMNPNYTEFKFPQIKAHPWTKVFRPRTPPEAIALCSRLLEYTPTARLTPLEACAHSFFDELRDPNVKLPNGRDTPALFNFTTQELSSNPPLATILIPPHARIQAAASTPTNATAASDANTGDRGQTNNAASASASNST

A word on the inhibition: it is the change of the read-out against control, counted positive when it falls. Regarding `Nc1nc(-c2ccc3c(c2)C(=Cc2cc(Br)c(O)c(Br)c2)C(=O)N3)cs1`, the inhibition in assay [1] was 4.42%; in assay [2], -1.1%; in assay [3], 4.76%; in assay [4] it was 0.92%; in [5], 11.3%; in [6], -3.8%. Also, the inhibition is -4.58% in assay [7]; -2.57% in assay [8]; -2.89% in assay [9]; -0.09% in assay [10]; 1.82% in [11]; -2.97% in assay [12]. For the same molecule, the inhibition in [13] was -1.79%; in assay [14], 1.75%; in assay [15] it was -0.33%; in [16], -2.08%; in assay [17], 2.83%; in assay [18] it was -2.1%. For the same molecule, the inhibition in [19] is -1.28%; in assay [20] it was -1.72%.
Consider `COc1cccc(-n2ncc3c(N/N=C/c4cccc(F)c4)ncnc32)c1`, for which the inhibition in assay [1] was 72.7%; in assay [2], -2.11%; in [3], 20.6%; in [4] it was 0.87%; in assay [5], 21.3%; in assay [6], 1.23%. Further, the inhibition in assay [7] was 4.69%; in assay [8], 1.94%; in [9], 3.29%; in [10], 1.61%; in assay [11] it was 0.85%; in assay [12], -2.57%. The inhibition in assay [13] was -3.83%; in [14] it was -0.34%; in assay [15], 5.39%; in [16], 3.19%; in assay [17], 0%; in assay [18], 2.14%. Further, the inhibition in assay [19] stood at 6.21%; in assay [20], 4.04%.
`CCn1c(-c2nonc2N)nc2cnc(Oc3cccc(NC(=O)c4ccc(OCCN5CCOCC5)cc4)c3)cc21`: the inhibition was found to be 53.9% in assay [1]; 1.81% in assay [2]; 11.5% in [3]; 0.11% in [4]; 10.4% in assay [5]; 3.93% in [6]. Moreover, the inhibition was 5.85% in assay [7]; 3.22% in assay [8]; 4.07% in assay [9]; 2.43% in [10]; -0.18% in assay [11]; -2.67% in assay [12]. For the same molecule, the inhibition was -1.29% in assay [13]; 2.01% in assay [14]; 5.87% in [15]; 0.84% in assay [16]; 1.06% in assay [17]; -1.34% in assay [18]. The inhibition came to 4.61% in [19] and 8.56% in [20].
Consider `CCn1c(-c2nonc2N)nc2cncc(C(=O)N3CC[C@H](N)C3)c21`, for which the inhibition in [1] was 12.1%; in [2], 1.36%; in [3], 8.14%; in assay [4] it was 0.99%; in [5], 3%; in assay [6], 8.24%. Moreover, the inhibition in assay [7] was 9.12%; in [8], 4.87%; in assay [9], 7.62%; in [10], 3.48%; in assay [11] it was 2.72%; in assay [12], -3.11%. The inhibition in assay [13] was -1.83%; in assay [14], -0.78%; in assay [15], 10.7%; in assay [16], 3.38%; in [17] it was 9.04%; in assay [18], 2.29%. Further, the results for the inhibition in assay [19] and in [20] were 5.01% and 0.14%, respectively.
In the case of `COc1cc2ncn(-c3cc(OCc4ccccc4C(F)(F)F)c(C(N)=O)s3)c2cc1OC`, the inhibition in assay [1] is 7.21%; in assay [2], -1.28%; in assay [3], 4.22%; in [4], 10.1%; in assay [5], 40.6%; in [6], 1.63%. Also, the inhibition is 2.16% in assay [7]; 4.18% in assay [8]; 6.38% in assay [9]; 5.3% in [10]; 3.77% in assay [11]; -2.16% in assay [12]. The inhibition in [13] was found to be 5.51%; in [14], 9.41%; in assay [15], 9.56%; in assay [16], 3.98%; in assay [17] it was 7.82%; in [18], 5.41%. The results for the inhibition in [19] and in [20] were 5.14% and 4.2%, respectively.
In the case of `CC1=C(C(=O)Nc2ccc3[nH]ncc3c2)C(c2ccc(F)cc2)NC(=O)N1` (stereo not given), the inhibition in assay [1] is 1.6%; in [2], -0.95%; in assay [3], -0.69%; in assay [4], -0.2%; in assay [5] it was -0.66%; in assay [6], 1.75%. Moreover, the inhibition in [7] is 0.78%; in assay [8], 1.62%; in assay [9], 4.83%; in assay [10], 2.23%; in [11], 3.56%; in assay [12] it was -2.61%. The inhibition in [13] is -0.84%; in [14], 2.74%; in assay [15] it was 6.99%; in assay [16], 2.94%; in assay [17], 3.88%; in [18], 0.78%. Further, the inhibition in assay [19] was 2.31%; in assay [20] it was 0.89%.
With `Fc1cccc(COc2ccc(Nc3ncnc4cc(-c5ccc[nH]5)sc34)cc2Cl)c1`, the inhibition is 1.92% in assay [1]; -5.52% in assay [2]; -2.5% in [3]; -1.95% in assay [4]; 2.7% in assay [5]; 2.73% in assay [6]. The inhibition in assay [7] is 3.15%; in assay [8] it was 3.5%; in [9] it was 4.2%; in assay [10] it was 0.89%; in assay [11] it was 1.55%; in assay [12], -2.27%. For the same molecule, the inhibition in assay [13] is -1.34%; in assay [14], 1.24%; in assay [15] it was 4.89%; in assay [16], 0.23%; in assay [17], -0.16%; in assay [18], 1.98%. In addition, the values for the inhibition in assay [19] and in assay [20] were 2.15% and 4.35%, respectively.
